Laboratory results published in PubChem BioAssay (NCATS).
Where “and” joins values, the source holds several entries; their conditions need not be identical. Identical values can stand only once. Records with an inconclusive call do not appear. Values without a mark were called inactive. Calls of active or inactive are those of the source. Calls follow the shape of the dose curve; as a rule, active = well fitted curve in the direction sought with a large enough effect; inconclusive = small, poorly fitted or top-dose-only effect, or another doubt; inactive = no such curve, though single readings can be large; an effect the other way counts as inactive or inconclusive.

What was measured:
[1] = Viability qHTS for spleen associated tyrosine kinase inhibitor (SYKi) drug resistant MV4-11 cells (AID 1963824); also: nearly all actives have a fitted effect of over 35% in size
Outline: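 SYK inhibitor-resistant MV4-11 AML cells, 500 per well, added to predispensed compounds and incubated 72 hr at 37 C, 5% CO2. Viability measured by CellTiter-Glo luminescence after 10 min at room temperature.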

[2] = Quantitative highthroughput screen to assess conditional lethalithy of NOMO1 cells grown in RPMI1640 with untreated serum (RPMI+s) (AID 1963876); also: nearly all actives have a fitted effect of over 35% in size;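 as to Viability: 100% = DMSO wells and 0% = empty wells without cells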
Outline: (§1)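 Each medium arm—HPLM with 10% dialyzed FBS, or RPMI1640 with 5 mM glucose and 10% untreated or dialyzed FBS—was screened against an 11-point, 3-fold compound titration for 48 h at 37 °C, with CellTiter-Glo luminescence as endpoint.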

[3] = Quantitative highthroughput screen to assess conditional lethalithy of P12 Ichikawa cells grown in Human Plasma-Like Medium with dialyzed fetal bovine serum (HPLM+ds) (AID 1963879); conditions: Potency: viability; also: nearly all actives have a fitted effect of over 35% in size; as to Viability: series mostly up to about 46 µM
Outline: as §1

[4] = Quantitative highthroughput screen to assess conditional lethalithy of P12 Ichikawa cells grown in RPMI1640 with dialyzed fetal bovine serum (RPMI+ds) (AID 1963880); conditions: Potency: P12-Ichikawa viability; also: nearly all actives have a fitted effect of over 35% in size;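 as to Viability: 100% = DMSO wells and 0% = empty wells on each plate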
Outline: as §1

[5] = Quantitative highthroughput screen to assess conditional lethalithy of P12 Ichikawa cells grown in RPMI1640 with untreated serum (RPMI+s) (AID 1963881); conditions: Potency: viability; also: nearly all actives have a fitted effect of over 35% in size;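 as to Viability: series mostly up to about 46 µM; 100% = DMSO wells and 0% = empty wells without cells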
Outline: as §1

[6] = Quantitative highthroughput screen to assess conditional lethalithy of SEM cells grown in Human Plasma-Like Medium with dialyzed fetal bovine serum (HPLM+ds) (AID 1963882); also: nearly all actives have a fitted effect of over 35% in size; as to Viability: series mostly up to about 46 µM
Outline: as §1

[7] = Cellular viability qHTS for adrenocortical cancer (ACC) cell line SW-13 (AID 1963989); conditions: SW-13 ACC cells viability, CellTiter-Glo, 48 h; activity (max response): active compounds read low; also: nearly all actives have a fitted effect of over 65% in size;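 as to activity (max response): cells grown in serum-free medium with ITS supplement; % is scaled to controls: 0 for no effect and ±100 for the full control effect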
Outline: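 Viability was read as CellTiter-Glo luminescence after 48 h compound treatment (up to 46 uM final) of SW-13 cells grown serum-free; titration curves were fit with a four-parameter logistic model to give IC50 and efficacy.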

[8] = Cellular viability qHTS for adrenocortical cancer (ACC) cell line NCI-H295R (AID 1963990); also: nearly all actives have a fitted effect of over 60% in size
Outline: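 CellTiter-Glo ATP luminescence, read 48 h after compound addition, measured viability of NCI-H295R adrenocortical cells grown serum-free with ITS. Final concentrations spanned up to 46 uM. Data normalized to DMSO and doxorubicin, fitted for IC50 and maximal response.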

[9] = Quantitative highthroughput screen to assess conditional lethalithy of SEM cells grown in RPMI1640 with unreated serum (RPMI+s) (AID 1963883); also: nearly all actives have a fitted effect of over 35% in size;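 as to Viability: 100% = DMSO wells and 0% = empty wells without cells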
Outline: as §1

[10] = Quantitative highthroughput screen to assess conditional lethalithy of SEM cells grown in RPMI1640 with dialyzed fetal bovine serum (RPMI+ds) (AID 1963884); also: nearly all actives have a fitted effect of over 35% in size;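 as to Viability: series mostly up to about 46 µM; 100% = DMSO control wells and 0% = empty wells without cells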
Outline: as §1

[11] = Quantitative highthroughput screen to assess conditional lethalithy of NOMO1 cells grown in Human Plasma-Like Medium with dialyzed fetal bovine serum (HPLM+ds) (AID 1963878); also: nearly all actives have a fitted effect of over 35% in size;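 as to Viability: 100% = DMSO wells and 0% = empty wells on each plate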
Outline: as §1
Potency is read from the fitted curve at half-maximal effect.

Compound | Potency [1] | Potency [2] | Potency [3] | Potency [4] | Potency [5] | Potency [6] | Potency [7] | Potency [8] | Potency [9] | Potency [10] | activity (max response) [7] | Potency [11]
CNC(=O)CN1CCC(Oc2cc3c(Nc4cccc(Cl)c4F)ncnc3cc2OC)CC1 | 11.6 µM (active) | 0.372 µM (active) | 2.64 µM (active) | 3.32 µM (active) | 2.09 µM (active) | inactive | 0.562 µM (active) | inactive |  |  |  | 
Cc1cc2c(cc1C1(c3ccc(C(=O)O)cn3)CC1)C(C)(C)CCC2(C)C | 0.468 µM (active) | inactive | inactive | inactive | inactive | inactive |  | inactive | inactive | 0.0662 µM (active) | 9.77% | 
O=C(NC1CC1)c1cccc(-c2ccc3c(NC(=O)C4CC4)n[nH]c3c2)c1 | 4.68 µM (active) | 23.5 µM (active) | 10.5 µM (active) | 11.8 µM (active) | 11.8 µM (active) | 16.6 µM (active) | 3.55 µM (active) | 15.8 µM (active) | 14.8 µM (active) | 16.6 µM (active) |  | 
c1ccc2c(Cc3c[nH]c4ccccc34)c[nH]c2c1 | 20.9 µM (active) | inactive |  |  |  |  |  |  |  | 20.9 µM (active) |  | 20.9 µM (active)
Cc1ccc(C(C)(O)c2nc3ccccc3s2)c(C)c1 (centres undefined) | 16.6 µM (active) | 13.2 µM (active) | 10.5 µM (active) | 18.7 µM (active) |  |  |  |  |  |  |  | 
Oc1ccc(C2=Cc3ccc(O)cc3OC2)cc1 | 0.366 µM (active) | 9.35 µM (active) | 2.96 µM (active) |  | 2.96 µM (active) | 2.96 µM (active) | 7.08 µM (active) | 11.2 µM (active) | 3.32 µM (active) | 3.72 µM (active) |  | 9.35 µM (active)
CN(C)CCN1C(=O)c2cccc3cc(N)cc(c23)C1=O | 3.72 µM (active) | 14.8 µM (active) | 18.7 µM (active) | 18.7 µM (active) | 16.6 µM (active) | 5.9 µM (active) | 22.4 µM (active) | 22.4 µM (active) | 5.26 µM (active) | 9.35 µM (active) |  | 14.8 µM (active)
O=C(O)CCCc1c[nH]c2ccccc12 | inactive | inactive | inactive | inactive | inactive | inactive |  | inactive | inactive | inactive | 1.46% | inactive
O=C(O)c1ccc2cc(-c3ccc(O)c(C45CC6CC(CC(C6)C4)C5)c3)ccc2c1 | 0.417 µM (active) | 1.05 µM (active) | 0.59 µM (active) | 0.418 µM (active) | 0.469 µM (active) | 0.372 µM (active) |  | 0.708 µM (active) | 0.372 µM (active) | 0.235 µM (active) |  | 
CC(=O)Oc1ccccc1C(=O)Nc1ncc([N+](=O)[O-])s1 | 11.9 µM (active) and 20.9 µM (active) | inactive |  |  | inactive |  |  | inactive | inactive | inactive | 7.32% and 2.04% | 
CC(C)[C@H](O)C(=O)N[C@@H](C)C(=O)N[C@@H]1C(=O)N(C)CCc2ccccc21 | inactive | inactive | inactive | inactive | inactive | inactive |  | inactive | inactive | inactive | 8.71% | inactive
CCCCn1c(=O)n(Cc2ccccc2F)c(=O)c2[nH]c(Cc3ccc(NC(C)=O)cc3)nc21 | 18.6 µM (active) | inactive | inactive | inactive | inactive | inactive |  | inactive | inactive | inactive | -3.74% | inactive
Cc1noc(-c2ccc(CSCCC(=O)O)cc2)c1NC(=O)OC(C)c1ccccc1Cl (centres undefined) | inactive | inactive | 18.7 µM (active) | inactive | inactive | inactive |  | inactive | inactive |  | -1.37% | inactive
C[C@@H]1CC[C@@]2(OC1)OC1CC3C4CC=C5CC(O)CCC5(C)C4CCC3(C)C1[C@@H]2C (some centres undefined) | inactive | 14.8 µM (active) | 11.8 µM (active) | 18.7 µM (active) |  |  |  | inactive |  |  | -3.87% | 13.2 µM (active)
CN(C)c1ccccc1CN1CCCN(Cc2ccccc2N(C)C)C1c1ccncc1 | 7.42 µM (active) | inactive |  |  | inactive | inactive | 28.2 µM (active) | 28.2 µM (active) |  | inactive |  | 
CCCS(=O)c1ccc2nc(NC(=O)OC)[nH]c2c1 (centres undefined) | 23.7 µM (active) and 23.5 µM (active) | 20.9 µM (active) |  |  |  |  | 25.1 µM (active) |  |  | 9.35 µM (active) |  | 20.9 µM (active)
c1coc(CNc2ncnc3nc[nH]c23)c1 | 18.6 µM (active) | inactive | inactive |  | inactive | inactive |  |  | inactive | inactive | -0.681% | inactive
